# Where a chain is given by its changes, count along the chain named.
# How the values were obtained:
# Test in all cases: protein-binding microarray (PBM); PBM: ~300 nM protein, 6 mM HEPES pH 7.8, 80 mM KCl, 0.5 mM EDTA, 0.5 mM EGTA, 6% glycerol, 35 ng/ul poly-dIdC, 1% milk, 1 h, room temperature; Ap Aiptasia and Nv Nematostella (sea anemones) / Co Capsaspora / Aq Amphimedon (sponge) / Dm Drosophila / Hu human; RHD is the Rel homology domain; high values mean tight binding
# Details in all cases: dsDNA, one strand shown
# GST-Ap-NF-kB RHD = biological target: T1, GST-Ap-NF-kB RHD (Exaiptasia pallida (Aiptasia), UniProt A0A913YAJ5 2-422)
# T1 sequence: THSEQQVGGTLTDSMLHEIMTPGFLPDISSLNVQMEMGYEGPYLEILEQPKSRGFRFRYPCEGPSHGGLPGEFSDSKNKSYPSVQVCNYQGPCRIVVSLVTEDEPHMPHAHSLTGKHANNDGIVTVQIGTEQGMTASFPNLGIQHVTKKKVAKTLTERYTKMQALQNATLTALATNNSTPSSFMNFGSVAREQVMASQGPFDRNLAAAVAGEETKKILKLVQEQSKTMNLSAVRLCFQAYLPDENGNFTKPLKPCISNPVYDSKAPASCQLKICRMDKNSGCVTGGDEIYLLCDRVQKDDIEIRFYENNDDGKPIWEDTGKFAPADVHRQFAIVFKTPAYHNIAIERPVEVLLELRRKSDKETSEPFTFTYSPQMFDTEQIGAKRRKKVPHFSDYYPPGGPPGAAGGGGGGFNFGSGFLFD
# [1] = biological target: T2, GST-Nv-NF-kB (Cys allele) (Nematostella vectensis, UniProt E5G601 2-411)
# T2 sequence: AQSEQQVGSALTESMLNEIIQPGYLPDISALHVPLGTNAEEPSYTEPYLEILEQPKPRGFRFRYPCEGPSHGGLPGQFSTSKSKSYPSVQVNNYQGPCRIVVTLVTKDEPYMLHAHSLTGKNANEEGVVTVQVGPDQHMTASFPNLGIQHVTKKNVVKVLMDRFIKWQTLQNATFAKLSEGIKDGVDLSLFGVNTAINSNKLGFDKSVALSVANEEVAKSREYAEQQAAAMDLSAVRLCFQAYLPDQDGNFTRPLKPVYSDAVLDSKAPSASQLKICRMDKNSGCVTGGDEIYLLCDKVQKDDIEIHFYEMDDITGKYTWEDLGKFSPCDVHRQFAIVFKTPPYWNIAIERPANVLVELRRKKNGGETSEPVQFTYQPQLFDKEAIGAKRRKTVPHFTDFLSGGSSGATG
# [2] = biological target: T3, GST-Nv-NF-kB (Ser allele) (Nematostella vectensis, UniProt A7UNT2 2-411)
# T3 sequence: T2 sequence with Q21R, C66S, S207N, E215Q, V217A, E225K, A268E, D399E
# GST-Co-NF-kB = biological target: T4, GST-Co-NF-kB (Capsaspora owczarzaki, UniProt F1ARL5 200-546)
# T4 sequence: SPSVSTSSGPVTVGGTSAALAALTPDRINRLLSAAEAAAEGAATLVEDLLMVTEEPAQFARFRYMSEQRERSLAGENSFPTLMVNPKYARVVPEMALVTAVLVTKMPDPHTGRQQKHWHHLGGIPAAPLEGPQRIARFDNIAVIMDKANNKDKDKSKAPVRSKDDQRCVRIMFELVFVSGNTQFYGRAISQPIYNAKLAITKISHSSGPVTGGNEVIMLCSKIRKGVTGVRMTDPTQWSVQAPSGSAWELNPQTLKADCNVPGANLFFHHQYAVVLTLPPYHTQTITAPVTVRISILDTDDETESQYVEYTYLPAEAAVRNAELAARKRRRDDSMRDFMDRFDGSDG
# GST-Dm-Relish = biological target: T5, GST-Dm-Relish (Drosophila melanogaster, UniProt Q94527 99-473)
# T5 sequence: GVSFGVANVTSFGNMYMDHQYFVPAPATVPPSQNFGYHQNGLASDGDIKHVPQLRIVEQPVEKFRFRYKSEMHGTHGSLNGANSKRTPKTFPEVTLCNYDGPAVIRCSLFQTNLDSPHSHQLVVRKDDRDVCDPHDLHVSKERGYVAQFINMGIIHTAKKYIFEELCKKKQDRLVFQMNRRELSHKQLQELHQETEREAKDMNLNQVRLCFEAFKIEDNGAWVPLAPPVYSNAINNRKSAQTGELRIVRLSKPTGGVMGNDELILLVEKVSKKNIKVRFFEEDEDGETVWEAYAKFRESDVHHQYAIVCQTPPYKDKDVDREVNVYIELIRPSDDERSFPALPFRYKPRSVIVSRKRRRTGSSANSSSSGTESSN
# GST-Aq-NF-kB = biological target: T6, GST-Aq-NF-kB (Amphimedon queenslandica, UniProt A9Y5G7 2-389)
# T6 sequence: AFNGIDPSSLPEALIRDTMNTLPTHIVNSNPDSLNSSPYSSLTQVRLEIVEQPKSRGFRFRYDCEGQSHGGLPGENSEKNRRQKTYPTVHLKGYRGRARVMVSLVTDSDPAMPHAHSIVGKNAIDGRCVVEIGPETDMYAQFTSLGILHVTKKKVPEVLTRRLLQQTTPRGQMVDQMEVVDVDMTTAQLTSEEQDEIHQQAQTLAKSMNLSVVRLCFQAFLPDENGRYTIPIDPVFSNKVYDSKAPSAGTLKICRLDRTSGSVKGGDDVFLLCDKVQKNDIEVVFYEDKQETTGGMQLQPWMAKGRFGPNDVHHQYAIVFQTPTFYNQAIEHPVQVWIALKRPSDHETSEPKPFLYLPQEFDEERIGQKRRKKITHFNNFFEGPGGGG
# GST-Hu-p50 = GST-Hu-p50 (Homo sapiens, UniProt P19838 7-356)
# GST-Hu-p50, sequence (P19838 7-356): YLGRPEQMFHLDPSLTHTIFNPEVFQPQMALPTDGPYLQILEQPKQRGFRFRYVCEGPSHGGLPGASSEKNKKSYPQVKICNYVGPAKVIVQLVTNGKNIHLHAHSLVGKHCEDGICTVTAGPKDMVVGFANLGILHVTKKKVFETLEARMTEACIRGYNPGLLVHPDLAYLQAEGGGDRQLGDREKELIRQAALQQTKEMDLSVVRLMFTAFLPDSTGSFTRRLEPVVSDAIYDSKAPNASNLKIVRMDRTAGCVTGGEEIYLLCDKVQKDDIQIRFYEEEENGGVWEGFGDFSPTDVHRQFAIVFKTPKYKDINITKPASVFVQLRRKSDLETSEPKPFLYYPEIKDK
Sequence,binding signal (GST-Ap-NF-kB RHD) [z-score],binding signal [1] [z-score],binding signal [2] [z-score],binding signal (GST-Co-NF-kB) [z-score],binding signal (GST-Dm-Relish) [z-score],binding signal (GST-Aq-NF-kB) [z-score],binding signal (GST-Hu-p50) [z-score]
CCGATTAACATCAGGGGGTTGGATGATGTTAATCGGGTCTTGATTCGCTTGACGCTGCTG,4.25,3.25,4.6,2.05,4.45,3.38,4.51
CCGATTAACATCAAGGGGGATTATGATGTTAATCGGGTCTTGATTCGCTTGACGCTGCTG,8.36,7.48,8.59,4.73,6.5,6.85,7.48
CCGATTAACATCAAGCATTCCCCTGATGTTAATCGGGTCTTGATTCGCTTGACGCTGCTG,6.61,7.73,8.37,5.48,4.42,5.38,5.38
CCGATTAACATCAAACAGCCCCCTGATGTTAATCGGGTCTTGATTCGCTTGACGCTGCTG,3.65,4.11,2.49,1.91,2.9,5.29,3.92
CCGATTAACATCAGAATTACCCCTGATGTTAATCGGGTCTTGATTCGCTTGACGCTGCTG,4.43,5.36,5.04,5.87,2.94,5.49,4.69
CCGATTAACATCAGGAGAGCCCCTGATGTTAATCGGGTCTTGATTCGCTTGACGCTGCTG,3.65,3.73,1.67,–,2.24,6.28,3.2
CCGATTAACATCAGGGGGAATACTGATGTTAATCGGGTCTTGATTCGCTTGACGCTGCTG,8.15,8.32,8.65,9.18,7.69,6.87,6.83
CCGATTAACATCAGGAAATCACCTGATGTTAATCGGGTCTTGATTCGCTTGACGCTGCTG,2.81,3.51,3.89,–,7.51,4.87,5.42
CCGATTAACATCAAAATTCCCTATGATGTTAATCGGGTCTTGATTCGCTTGACGCTGCTG,4.89,8.05,7.32,3.27,5.2,6.99,5.69
CCGATTAACATCAAGGGACTTTCTGATGTTAATCGGGTCTTGATTCGCTTGACGCTGCTG,7.14,9.44,8.36,–,7.3,7.13,5.98
CCGATTAACATCAGGGAAGGCCCTGATGTTAATCGGGTCTTGATTCGCTTGACGCTGCTG,4.52,4.31,1.93,–,8.94,6.45,2.96
CCGATTAACATCAAGGTTCCCCCTGATGTTAATCGGGTCTTGATTCGCTTGACGCTGCTG,8.03,6.89,7.86,9.24,5.67,5.62,5.92
CCGATTAACATCACAAAAGTCCCTGATGTTAATCGGGTCTTGATTCGCTTGACGCTGCTG,7.21,9.22,9.85,2.27,7.55,7.54,6.52
CCGATTAACATCAGGAAAGCACCTGATGTTAATCGGGTCTTGATTCGCTTGACGCTGCTG,2.85,4.19,2.69,–,6.13,5.89,4.74
CCGATTAACATCAAGGGGTTTCCTGATGTTAATCGGGTCTTGATTCGCTTGACGCTGCTG,6.93,5.76,4.08,–,7.98,6.62,5.36
CCGATTAACATCAACTTTTCCCCTGATGTTAATCGGGTCTTGATTCGCTTGACGCTGCTG,6.24,7.19,10,9,2.99,5.09,5.48
CCGATTAACATCAGGGATTGCCCTGATGTTAATCGGGTCTTGATTCGCTTGACGCTGCTG,4.32,3.8,1.87,–,5.25,6.11,2.54
CCGATTAACATCAGGGTTTCACCTGATGTTAATCGGGTCTTGATTCGCTTGACGCTGCTG,1.51,1.95,1.23,–,5.71,3.71,2.5
CCGATTAACATCAGGGGGGACCCTGATGTTAATCGGGTCTTGATTCGCTTGACGCTGCTG,6.34,4.19,3.73,4.11,6.14,5.92,4.27
CCGATTAACATCAGGGAAGAACCTGATGTTAATCGGGTCTTGATTCGCTTGACGCTGCTG,2.43,3.52,3.35,1.42,8.73,5.54,2.83
CCGATTAACATCAGGGAGGTACCTGATGTTAATCGGGTCTTGATTCGCTTGACGCTGCTG,3.34,2.59,2.93,–,5.13,3.92,2.03
CCGATTAACATCAGGCCATTCCCTGATGTTAATCGGGTCTTGATTCGCTTGACGCTGCTG,1.39,2.63,1.77,–,2.6,4.37,1.79
CCGATTAACATCAGGGGAAAGAATGATGTTAATCGGGTCTTGATTCGCTTGACGCTGCTG,4.95,6.07,8.18,8.25,3.01,4.87,5.05
CCGATTAACATCAGGGACTTCACTGATGTTAATCGGGTCTTGATTCGCTTGACGCTGCTG,3.82,4.27,4.08,–,7.9,5.14,4.12

# Source: paper PMC5700166
